Experimental findings from PubChem BioAssay (NCATS) are described below.

The structures appear in SMILES notation. Unmarked numbers belong to inactive results. Records with an inconclusive call do not appear. Calls of active or inactive are those of the source. Unless noted, calls come from the whole dose curve; as a rule, active = well fitted curve in the direction sought with a large enough effect; inconclusive = small, poorly fitted or top-dose-only effect, or another doubt; inactive = no such curve, though single readings can be large; an effect the other way counts as inactive or inconclusive.

The nature of assay [1]: AP1 Signaling Pathway (AID 357; active = well fitted curve in either direction with a large enough effect, not every such curve was filed as active;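 note: ME-180 reporter cells stimulated with EGF at its EC50 level; % is set by controls: 0 for no effect and ±100 for the full control effect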). Conditions: ME-180 AP-1-bla reporter, EGF-induced, beta-lactamase ratio, 5 h; at 7.69 µM (top of the series) unless noted. The method, boiled down: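 In this screen, ME-180 cells in Opti-MEM with 0.5% dialyzed FBS received EC50 EGF and compound titrations for 5 h. AP-1 reporter beta-lactamase was detected via CCF4 ratio, giving AC50 for positive and negative modulators.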

Assay [2] has as its target Cytochrome P450 1A2 (Homo sapiens) (UniProt P05177). In words: p450-cyp1a2 (AID 410; calls by dose curve;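 note: -100% = full effect of reference inhibitor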). The gist of the method: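 Luminescent demethylation readout: Luciferin-ME (100uM, equal to Km) turned over by 20nM CYP1A2 for 60 min at room temperature after NADPH regeneration addition, following 10 min compound preincubation. Normalization used 57 uM furafylline as full inhibition.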

Assay [3] is described as follows: NFAT Signaling Pathway (AID 444; active = well fitted curve in either direction with a large enough effect, not every such curve was filed as active;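 note: carbachol stimulus at about its EC50 of 1 µM final; % is set by controls: 0 for no effect and ±100 for the full control effect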). The following applies: Jurkat NFAT-bla M1, carbachol, beta-lactamase ratio, 5 h; at 7.69 µM (top of the series) unless noted. The gist of the method: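 Read-out: CCF4 FRET ratio (460 nm/530 nm) after 1 h RT dye loading, used for %activity and AC50 from titration series. Cells: Jurkat NFAT-β-lactamase/M1 line, treated with compound plus 1 uM carbachol for 5 h, 37 °C.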

A short description of assay [4]: Stat Signaling Pathway (AID 446; active = well fitted curve in either direction with a large enough effect, not every such curve was filed as active;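 note: ME-180 cervical cancer cells given 40 pM IL-6 alongside compound; SIE-controlled beta-lactamase reporter measured as 460/530 nm FRET emission ratio; % is set by controls: 0 for no effect and ±100 for the full control effect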). Conditions: ME-180 (cervical carcinoma) SIE beta-lactamase reporter, IL-6 stimulated, 5 h; at 7.69 µM (top of the series) unless noted. The gist of the method:
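Emission at 460 and 530 nm (excitation 405 nm) reports SIE-controlled beta-lactamase in ME-180 cells. Cells received compound with 40 pM IL-6 for 5 hrs at 37 C; data scaled between 300 pM IL-6 and 125 nM JAK-inhibitor controls.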

Assay [5] has as its target Glucocorticoid receptor (Homo sapiens) (UniProt P04150). Description: GR-GFP Redistribution (AID 450;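 active = compounds whose dose series gives a full or clear partial fitted curve of increased nuclear translocation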; note: potency is the fitted concentration of half-maximal effect). Conditions: U2OS GR-GFP nuclear translocation, laser cytometry, 2 h.
For assay [6] the target is unchanged. In words: GR-EFC Redistribution (AID 451; calls by dose curve; note: potency is the fitted concentration of half-maximal effect). The following applies: CHO-K1 GR-EFC translocation, beta-gal luminescence, 2 h. The method, boiled down:
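Translocation of GR-ED fusion to nuclear EA restores b-gal, read by luminescence after 1 h room-temperature detection. Engineered CHO-K1 biosensor cells, 1,000/well, exposed 2 h at 37 C to titrations up to 46 uM final.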

Assay [7] has as its target Mitogen-activated protein kinase 10 (Mus musculus) (UniProt Q61831). Description: JNK3 AlphaScreen Assay (AID 530; active = well fitted curve in either direction with a large enough effect, not every such curve was filed as active;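 note: kinase came from lysate of stimulated human HepG2 cells; signal reports phosphorylation of biotinylated GST-cJun 1-79 at Ser73 with 10 µM ATP; % is set by controls: 0 for no effect and ±100 for the full control effect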). The method, boiled down: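 qHTS titrations with 15 min compound pre-incubation before adding ATP (10 uM final). Read-out: AlphaScreen of Ser73-phosphorylated biotin-GST-cJun using HepG2 lysate JNK3 activated by IL-1β and TNFα.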
On the technique in general: In Alpha technology, singlet oxygen from a donor bead excites a nearby acceptor bead.

Assay [8] deals with 3',5'-cyclic-AMP phosphodiesterase 4B (Homo sapiens) (UniProt Q07343). Description: qHTS Assay for Inhibitors of PDE-IV (AID 607; active = well fitted activation curve with a large enough effect in the main read-out, with a control signal flat, not every such curve was filed as active; note: % of control where 0% means no effect). The gist of the method:
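The readout is membrane depolarisation from a cAMP-sensing CNG channel, detected with a potential dye at ex 535/em 590. Cells were HEK293-derived (endogenous PDE-IV) at 1000 cells/well, titrated up to 22.9 uM final.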
(qHTS replaces the single test concentration by a dilution series.)

The target of assay [9] is Guanine nucleotide-binding protein G(i) subunit alpha-1 (Homo sapiens) (UniProt P63096). In words: qHTS Assay for Inhibitors of RGS12 GoLoco Motif Activity (Green Fluorophore) (AID 879).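 Note: 0% = labeled peptide with Gαi1 and full inhibition = labeled peptide alone without protein; negative values mean loss of peptide binding seen as reduced polarization.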 The method, boiled down: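 A drop in FITC polarization marked displacement of the FITC-tagged RGS12 GoLoco peptide (10 nM) from Gαi1 (50 nM). Compounds were incubated 10 min at room temperature in Tris pH 7.5 buffer containing 150 mM NaCl, 0.1 mM GDP and 0.05% NP40; unlabeled peptide titration served as control.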
Sequence of Guanine nucleotide-binding protein G(i) subunit alpha-1 (Homo sapiens) (P63096 whole entry, looked up): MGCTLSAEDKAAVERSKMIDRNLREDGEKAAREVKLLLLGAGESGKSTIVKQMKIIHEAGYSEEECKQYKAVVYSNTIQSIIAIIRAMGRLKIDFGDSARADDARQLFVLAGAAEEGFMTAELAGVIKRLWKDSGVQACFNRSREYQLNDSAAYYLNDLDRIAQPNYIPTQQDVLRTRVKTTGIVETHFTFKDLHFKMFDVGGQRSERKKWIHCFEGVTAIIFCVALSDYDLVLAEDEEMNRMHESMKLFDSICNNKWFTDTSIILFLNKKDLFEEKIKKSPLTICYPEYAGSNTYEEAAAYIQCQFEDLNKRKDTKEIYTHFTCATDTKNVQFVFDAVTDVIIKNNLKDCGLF

Assay [10] deals with Cytochrome P450 2C19 (Homo sapiens) (UniProt P33261). In words: qHTS Assay for Inhibitors and Substrates of Cytochrome P450 2C19 (AID 899). Note: % is set by controls: 0 for no effect and ±100 for the full control effect; nearly all actives have a fitted effect of over 60% in size. The method, boiled down:
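Reactions contain 5nM enzyme, 10uM Luciferin-H EGE (KM) and 50mM KPO4; compound preincubates 10 min at 37C, NADPH regeneration starts turnover for 60 min. Luminescence after detection reagent gives activity.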

Assay [11] is described as follows: qHTS Assay for Identification of Small Molecule Agonists for Thrombopoietin (TPO) Signaling Pathway (AID 917). Note: % is set by controls: 0 for no effect and ±100 for the full control effect. The method, boiled down:
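Human TPO receptor–transfected Ba/F3 cells (murine, IL-3-dependent) in IL-3-deficient medium; compounds plus TPO at EC50, 26 pM final; 24 hrs, 37 C; GpIIb-luciferase luminescence after 10 min RT detection.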

For assay [12], the target named is Muscarinic acetylcholine receptor M1 (Rattus norvegicus) (UniProt P08482). Description: qHTS Assay for Antagonists of Acetylcholine Muscarinic M1 Receptor: Kinetic Measurement of Intracellular Calcium Response (AID 943).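 For activity change, negative = inhibition: Fluo-4 calcium signal as peak divided by basal fluorescence over 4 min.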 Note: nearly all actives have a fitted effect of over 75% in size. Note: potency is the fitted concentration of half-maximal effect. The gist of the method:
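Antagonism measured as reduction of carbachol-evoked (EC80, 100 nM final) calcium flux in rat M1-CHO cells after 10 min compound exposure. Fluo-4 signal read kinetically; ratio of maximal to basal fluorescence.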

For assay [13] the target is unchanged. In words: qHTS Assay for Antagonists of Acetylcholine Muscarinic M1 Receptor: Measurement of IP-One Response (AID 944). Note: nearly all actives have a fitted effect of over 75% in size. Note: potency is the fitted concentration of half-maximal effect. The method, boiled down:
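IP1 accumulation measured via TR-FRET between d2-IP1 and Eu-cryptate anti-IP1 antibody after carbachol (200 nM, EC80) stimulation for 30 min; rat M1-transfected CHO cells received compound 10 min before agonist.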

The target of assay [14] is Pyruvate kinase (Leishmania mexicana) (UniProt Q27686). Description: qHTS Validation Assay for Inhibitors of Leishmania Mexicana Pyruvate Kinase (AID 945).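 Note: 0% = DMSO only neutral control wells.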 The gist of the method: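 An endpoint luciferase assay: 0.2 nM LmPYK E451W turns over 0.5 mM PEP with 0.1 mM ADP for 1 h at room temperature, pH 7.2, before PKLight addition. Values are normalized to DMSO-only wells.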
Sequence of Pyruvate kinase (Leishmania mexicana) (Q27686 2-499 E452W): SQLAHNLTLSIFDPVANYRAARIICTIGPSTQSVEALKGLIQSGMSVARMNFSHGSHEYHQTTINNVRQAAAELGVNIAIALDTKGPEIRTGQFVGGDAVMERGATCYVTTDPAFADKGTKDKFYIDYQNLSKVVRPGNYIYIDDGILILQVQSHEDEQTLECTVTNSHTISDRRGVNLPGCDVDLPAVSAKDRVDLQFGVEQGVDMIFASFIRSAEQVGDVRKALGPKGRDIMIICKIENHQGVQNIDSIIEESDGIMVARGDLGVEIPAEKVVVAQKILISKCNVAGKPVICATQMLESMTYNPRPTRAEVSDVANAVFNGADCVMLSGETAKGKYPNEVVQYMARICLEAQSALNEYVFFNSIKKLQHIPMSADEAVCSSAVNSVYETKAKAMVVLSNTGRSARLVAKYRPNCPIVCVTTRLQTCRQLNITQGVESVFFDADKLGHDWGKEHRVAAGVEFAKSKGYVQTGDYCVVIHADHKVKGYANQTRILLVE

Assay [15] deals with Pyruvate kinase PKM (Homo sapiens) (UniProt P14618). In words: qHTS Assay for Activators of Human Muscle Pyruvate Kinase (AID 954; active = well fitted curve in the direction sought with a large enough effect, not every such curve was filed as active;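 note: 0% = uninhibited enzyme and -100% = no enzyme or full thiadiazolimine inhibition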). The gist of the method: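 PKM2, human, >95% pure, 0.1 nM; PEP 0.5 mM (Km), ADP 0.1 mM; 50 mM imidazole pH 7.2, 50 mM KCl, 0.01% Tween 20, 0.05% BSA; 1 h RT; luciferase luminescence readout.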
Sequence of Pyruvate kinase PKM (Homo sapiens) (P14618 whole entry, looked up): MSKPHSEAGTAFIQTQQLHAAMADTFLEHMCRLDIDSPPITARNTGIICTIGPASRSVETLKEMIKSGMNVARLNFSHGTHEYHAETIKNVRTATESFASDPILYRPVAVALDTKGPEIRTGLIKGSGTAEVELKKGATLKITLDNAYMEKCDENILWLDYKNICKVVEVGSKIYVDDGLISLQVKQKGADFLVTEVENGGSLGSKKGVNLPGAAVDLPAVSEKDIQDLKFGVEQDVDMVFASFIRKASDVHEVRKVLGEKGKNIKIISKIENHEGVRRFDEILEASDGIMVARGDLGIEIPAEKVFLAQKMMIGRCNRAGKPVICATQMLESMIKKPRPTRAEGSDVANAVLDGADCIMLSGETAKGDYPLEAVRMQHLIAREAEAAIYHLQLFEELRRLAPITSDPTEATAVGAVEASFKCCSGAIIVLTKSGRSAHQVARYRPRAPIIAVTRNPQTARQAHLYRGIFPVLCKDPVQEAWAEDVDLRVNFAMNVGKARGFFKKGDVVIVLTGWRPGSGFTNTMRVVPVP
Assay [16] concerns the target Alpha-galactosidase A (Homo sapiens) (UniProt P06280). Description: Counterscreen for Glucocerebrosidase Inhibitors: qHTS Assay for Human alpha-Galactosidase at pH 4.5 (AID 992). Note: 0% is about no effect. The method, boiled down: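 Fluorogenic 4-MU alpha-D-galactoside (80 uM) hydrolysis, 2 nM enzyme, pH 4.5 citrate buffer + 0.005% Tween-20; 20 min RT; NaOH/glycine pH 10 stop; Ex365/Em440. Compounds titrated 0.7 nM–77 uM; Hill-equation AC50.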

Assay [17] concerns the target alpha-glucosidase (Oryza sativa, rice) (UniProt Q653V4). In words: Counterscreen for Glucocerebrosidase Inhibitors: qHTS Assay for Rice alpha-Glucosidase at pH 5.0 (AID 997).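 Note: 0% = full activity with enzyme and -100% = basal without enzyme.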 The gist of the method: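 Endpoint fluorogenic assay at pH 5.0: compounds (0.7 nM to 77 uM) titrated against 4 nM rice enzyme and 400 uM 4-MU-alpha-glucoside for 20 min at room temperature; NaOH/glycine stop, read ex 365/em 440 nm, Hill-fitted AC50.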
(Counterscreens check selectivity or assay interference.)

Assay [18] concerns the target Alpha-galactosidase (Coffea arabica) (UniProt Q42656). Description: Counterscreen for Glucocerebrosidase Inhibitors: qHTS Assay for Coffee Bean alpha-Galactosidase at pH 5.9 (AID 998).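 Note: plate controls were uninhibited enzyme for no effect and no-enzyme basal signal for full effect.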 The method, boiled down:
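Fluorogenic 4-MU substrate hydrolysis, 80 uM substrate and 2 nM coffee bean alpha-galactosidase, pH 5.9 citrate buffer, 20 min at room temperature, then NaOH/glycine stop. Titration 0.7 nM–77 uM, normalized to no-enzyme and enzyme controls, AC50 via Hill equation.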

Sequence of Muscarinic acetylcholine receptor M1 (Rattus norvegicus) (P08482 whole entry, looked up): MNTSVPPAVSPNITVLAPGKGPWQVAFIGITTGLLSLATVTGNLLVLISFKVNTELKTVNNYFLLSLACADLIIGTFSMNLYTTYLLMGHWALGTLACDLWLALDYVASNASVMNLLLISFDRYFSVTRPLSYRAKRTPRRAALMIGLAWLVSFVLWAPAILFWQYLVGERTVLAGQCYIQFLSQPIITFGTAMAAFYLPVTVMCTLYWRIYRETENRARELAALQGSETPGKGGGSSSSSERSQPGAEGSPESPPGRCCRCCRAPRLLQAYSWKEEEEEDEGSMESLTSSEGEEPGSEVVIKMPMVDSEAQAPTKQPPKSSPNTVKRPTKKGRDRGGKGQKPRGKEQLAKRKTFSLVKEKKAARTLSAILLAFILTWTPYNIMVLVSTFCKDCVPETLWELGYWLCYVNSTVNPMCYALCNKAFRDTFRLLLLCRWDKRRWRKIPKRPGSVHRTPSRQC
Sequence of Cytochrome P450 1A2 (Homo sapiens) (P05177 whole entry, looked up): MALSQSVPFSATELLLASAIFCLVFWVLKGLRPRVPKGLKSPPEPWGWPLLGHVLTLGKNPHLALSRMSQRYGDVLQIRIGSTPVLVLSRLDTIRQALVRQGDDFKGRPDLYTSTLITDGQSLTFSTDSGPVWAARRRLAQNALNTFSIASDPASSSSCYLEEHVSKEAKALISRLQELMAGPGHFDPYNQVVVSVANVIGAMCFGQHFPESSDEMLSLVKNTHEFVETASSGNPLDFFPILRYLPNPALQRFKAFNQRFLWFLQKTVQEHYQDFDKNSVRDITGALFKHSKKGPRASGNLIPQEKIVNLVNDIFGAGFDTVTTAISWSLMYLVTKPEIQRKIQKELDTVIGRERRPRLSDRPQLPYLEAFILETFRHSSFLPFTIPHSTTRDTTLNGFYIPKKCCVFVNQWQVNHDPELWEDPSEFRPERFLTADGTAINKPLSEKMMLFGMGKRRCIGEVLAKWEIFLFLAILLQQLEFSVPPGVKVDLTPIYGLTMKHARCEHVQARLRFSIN
Sequence of Alpha-galactosidase A (Homo sapiens) (P06280 whole entry, looked up): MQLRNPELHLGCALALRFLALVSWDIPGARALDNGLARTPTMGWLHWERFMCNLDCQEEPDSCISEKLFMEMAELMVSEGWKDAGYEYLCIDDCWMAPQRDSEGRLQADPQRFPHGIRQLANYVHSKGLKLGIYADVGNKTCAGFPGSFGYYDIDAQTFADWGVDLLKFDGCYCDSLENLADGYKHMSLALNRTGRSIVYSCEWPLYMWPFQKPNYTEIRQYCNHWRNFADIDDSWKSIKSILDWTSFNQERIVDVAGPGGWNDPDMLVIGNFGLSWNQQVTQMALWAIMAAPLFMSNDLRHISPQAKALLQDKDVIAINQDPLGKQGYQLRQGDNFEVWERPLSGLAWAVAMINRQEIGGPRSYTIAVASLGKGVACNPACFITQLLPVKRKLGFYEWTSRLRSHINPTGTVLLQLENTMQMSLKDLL
Sequence of 3',5'-cyclic-AMP phosphodiesterase 4B (Homo sapiens) (Q07343 whole entry, looked up): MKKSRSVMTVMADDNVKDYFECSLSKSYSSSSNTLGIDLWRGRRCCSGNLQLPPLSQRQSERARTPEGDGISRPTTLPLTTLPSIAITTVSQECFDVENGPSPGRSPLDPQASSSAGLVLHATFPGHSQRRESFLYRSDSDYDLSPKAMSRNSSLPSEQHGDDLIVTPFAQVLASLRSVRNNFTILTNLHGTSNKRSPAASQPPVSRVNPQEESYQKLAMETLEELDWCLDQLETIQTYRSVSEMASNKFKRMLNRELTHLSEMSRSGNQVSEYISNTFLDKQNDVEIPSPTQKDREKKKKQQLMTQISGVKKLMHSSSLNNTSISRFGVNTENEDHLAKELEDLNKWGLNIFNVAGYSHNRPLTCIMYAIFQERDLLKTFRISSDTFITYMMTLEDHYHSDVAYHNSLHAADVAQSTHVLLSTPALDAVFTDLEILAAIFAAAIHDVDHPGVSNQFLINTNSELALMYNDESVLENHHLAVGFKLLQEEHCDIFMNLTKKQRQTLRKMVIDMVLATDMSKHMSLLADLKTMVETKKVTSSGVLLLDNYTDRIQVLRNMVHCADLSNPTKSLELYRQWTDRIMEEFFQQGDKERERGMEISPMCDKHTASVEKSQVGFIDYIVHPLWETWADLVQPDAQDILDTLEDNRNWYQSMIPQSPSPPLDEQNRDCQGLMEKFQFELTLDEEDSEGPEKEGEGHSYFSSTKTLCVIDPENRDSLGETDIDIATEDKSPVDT
Sequence of Alpha-galactosidase (Coffea arabica) (Q42656 whole entry, looked up): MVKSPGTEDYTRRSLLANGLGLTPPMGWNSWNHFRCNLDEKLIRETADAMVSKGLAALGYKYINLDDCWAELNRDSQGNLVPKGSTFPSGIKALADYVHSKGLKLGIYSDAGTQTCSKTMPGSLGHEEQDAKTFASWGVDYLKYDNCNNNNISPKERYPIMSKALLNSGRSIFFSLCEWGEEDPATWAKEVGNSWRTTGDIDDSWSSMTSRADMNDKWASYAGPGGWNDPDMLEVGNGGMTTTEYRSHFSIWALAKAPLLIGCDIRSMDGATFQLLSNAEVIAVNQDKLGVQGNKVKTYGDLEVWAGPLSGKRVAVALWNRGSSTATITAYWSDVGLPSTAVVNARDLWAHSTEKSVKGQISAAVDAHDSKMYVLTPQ
Sequence of Glucocorticoid receptor (Homo sapiens) (P04150 whole entry, looked up): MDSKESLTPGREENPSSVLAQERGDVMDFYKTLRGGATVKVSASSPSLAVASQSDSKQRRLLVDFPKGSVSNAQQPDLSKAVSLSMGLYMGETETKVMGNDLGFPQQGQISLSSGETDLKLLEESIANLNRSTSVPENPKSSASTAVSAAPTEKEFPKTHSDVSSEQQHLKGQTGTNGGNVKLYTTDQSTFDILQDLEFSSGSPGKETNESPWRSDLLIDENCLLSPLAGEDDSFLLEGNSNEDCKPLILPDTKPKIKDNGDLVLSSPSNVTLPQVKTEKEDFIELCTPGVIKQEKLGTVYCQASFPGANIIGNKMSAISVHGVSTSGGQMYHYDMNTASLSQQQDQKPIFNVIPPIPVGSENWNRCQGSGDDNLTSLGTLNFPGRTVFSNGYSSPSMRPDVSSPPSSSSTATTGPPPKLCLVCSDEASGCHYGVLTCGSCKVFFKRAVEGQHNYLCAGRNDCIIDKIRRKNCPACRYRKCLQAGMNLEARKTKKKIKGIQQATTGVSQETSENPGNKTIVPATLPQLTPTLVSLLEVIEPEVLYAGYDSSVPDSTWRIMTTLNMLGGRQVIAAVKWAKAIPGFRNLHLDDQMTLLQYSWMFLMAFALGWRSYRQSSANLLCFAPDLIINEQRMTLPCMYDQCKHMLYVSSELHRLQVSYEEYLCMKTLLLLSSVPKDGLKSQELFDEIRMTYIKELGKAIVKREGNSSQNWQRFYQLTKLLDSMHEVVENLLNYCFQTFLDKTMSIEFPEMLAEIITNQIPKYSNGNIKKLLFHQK

As to `C[Se]C[C@@H](N)C(=O)O`, the activity change, negative = inhibition in [1] was 1.98% [at 38 µM]; in assay [3] it was 5.06% [at 38 µM]. Besides, the Potency entry in assay [2], in assay [7], in assay [10], in assay [12] and in assay [13] was “inactive” in each case. For the same compound, the activity, negative = inhibition in assay [4] is -28.4% [at 38 µM]. Moreover, the Potency in assay [5] and in assay [6] was over 46 µM each time. In addition, the outcome in [8], in [9], in assay [11], in assay [14], in assay [15] and in assay [16] was inactive. Besides, the result in assay [17] and in [18] was inactive.
As to `C[C@]12CC[C@H](O)CC1=CC[C@@H]1[C@H]2CC[C@]2(C)C(=O)CC[C@H]12`, the activity change, negative = inhibition in assay [1] is 1.1% [at 38 µM]; in assay [3] it was 2.55% [at 38 µM]. The Potency result in assay [2] and in assay [13] was “inactive” each time. The activity, negative = inhibition in assay [4] is 3.87% [at 38 µM]. Moreover, the Potency in [5] and in assay [6] was over 46 µM in each case. For the same compound, the compound was called inactive in assay [8], in assay [9], in assay [11], in [14], in assay [15] and in assay [16]. Further, the compound was classed as inactive in assay [17] and in assay [18].
As to `CC(C)C[C@H](NP(=O)(O)O[C@@H]1O[C@@H](C)[C@@H](O)[C@@H](O)[C@H]1O)C(=O)N[C@@H](Cc1c[nH]c2ccccc12)C(=O)O`, the activity change, negative = inhibition is 5.95% [at 38 µM] in assay [1] and 9.26% [at 38 µM] in assay [3]. Besides, the Potency entry in [2], in [7], in [12] and in assay [13] was “inactive” in each case. Also, the activity, negative = inhibition in assay [4] was 14.9% [at 38 µM]. Moreover, the Potency in [5] and in assay [6] was over 46 µM throughout. Moreover, the result in assay [8], in assay [9], in assay [11], in [14], in assay [15] and in assay [16] was inactive. In addition, the call in assay [17] and in assay [18] was inactive.
`CCCN1CC[C@@H]2c3cc(O)ccc3CC[C@H]21`: the results for the activity change, negative = inhibition in [1] and in assay [3] were -14.4% [at 38 µM] and -28.7% [at 38 µM], respectively. Also, the Potency result in assay [2] and in assay [7] was “inactive” throughout. Moreover, the activity, negative = inhibition in assay [4] is -6.76% [at 38 µM]. Further, the Potency is over 46 µM in assay [5], over 46 µM in [6], 14.1 µM (active) in assay [12] and 14.1 µM (active) in assay [13]. The result in assay [8], in assay [9], in [11], in [14], in assay [15] and in assay [16] was inactive. In addition, the result in assay [17] and in assay [18] was inactive.
